PfHsp40 yeast: rescue of PfHsp40-mediated yeast toxicity; growth rescue, % at 12.5 µM; 340,000 compounds, 0.68% hits; S. cerevisiae expressing PfHsp40, growth rescue, ATP luminescence; in the data active means growth rescue above about 28%, passing the limit was not always enough; inconclusive means no clear call, values can overlap the other calls;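 further: yeast W303a lacking pdr1 and pdr3 grown in galactose medium; growth measured after three days at 30 °C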
BoNT-A LC inh2: BoNT A light chain protease inhibition; multiplex microsphere protease substrate cleavage, flow cytometry; inhibition, % at 10 µM; 360,000 compounds, 0.17% hits; AID 588499; further: plate controls were buffer without enzyme for full effect and enzyme alone for no effect
Anthrax LF prot: anthrax lethal factor protease inhibition; multiplex microsphere protease cleavage assay, LF; P15917; inhibition, % at 10 µM; 360,000 compounds, 0.12% hits; further: plate controls were buffer without enzyme for full effect and enzyme alone for no effect
Target sequence (P15917 whole entry, looked up): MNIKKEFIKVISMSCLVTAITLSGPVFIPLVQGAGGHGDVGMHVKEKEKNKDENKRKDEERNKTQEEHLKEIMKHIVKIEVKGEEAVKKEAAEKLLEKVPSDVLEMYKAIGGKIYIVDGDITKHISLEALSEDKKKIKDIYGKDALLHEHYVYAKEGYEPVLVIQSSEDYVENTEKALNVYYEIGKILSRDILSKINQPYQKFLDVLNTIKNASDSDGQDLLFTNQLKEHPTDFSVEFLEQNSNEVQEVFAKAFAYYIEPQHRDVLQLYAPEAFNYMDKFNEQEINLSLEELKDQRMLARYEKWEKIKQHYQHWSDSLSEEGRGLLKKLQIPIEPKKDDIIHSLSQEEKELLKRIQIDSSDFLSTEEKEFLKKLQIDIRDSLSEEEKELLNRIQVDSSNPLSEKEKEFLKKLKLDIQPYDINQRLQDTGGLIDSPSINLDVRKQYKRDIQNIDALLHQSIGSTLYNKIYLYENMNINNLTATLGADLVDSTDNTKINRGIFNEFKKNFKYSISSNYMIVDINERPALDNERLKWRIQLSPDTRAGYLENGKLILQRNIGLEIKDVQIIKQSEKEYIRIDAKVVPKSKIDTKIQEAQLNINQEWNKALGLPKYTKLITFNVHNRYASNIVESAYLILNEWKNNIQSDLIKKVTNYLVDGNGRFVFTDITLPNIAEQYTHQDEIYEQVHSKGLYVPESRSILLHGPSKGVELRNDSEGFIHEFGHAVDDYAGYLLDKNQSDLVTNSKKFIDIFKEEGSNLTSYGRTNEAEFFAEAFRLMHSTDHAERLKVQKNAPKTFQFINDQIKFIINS
MazEF act: increases E. coli MazEF RNase cleavage of RNA; P0AE70; FAM/BHQ RNA-DNA oligo cleavage fluorescence, 5 h; activation, % at 20 µM; 350,000 compounds, 0.32% hits; in the data active means activation above about 50%
BoNT-F LC inh: BoNT F light chain protease inhibition; 360,000 compounds, 0.22% hits; inhibition, % at 10 µM; Multiplex microsphere protease cleavage assay, flow cytometry; in the data active means inhibition above about 35%, passing the limit was not always enough; inconclusive means no clear call, values can overlap the other calls; further: plate controls were buffer without enzyme for full effect and enzyme alone for no effect
Bead autofluor: compound fluorescence in toxin protease inhibitor counterscreen; compound autofluorescence counterscreen, microsphere flow cytometry; active compounds read high; fluorescence intensity (test concentration not listed); 360,000 compounds, 3.1% hits; in the data active means fluorescence intensity above about 16000; inconclusive means no clear call, values can overlap the other calls
* marks the source's active call; other numbers are inactive results; ? = inconclusive; nt = no result shown. Most compounds without a hit are left out; they make up all but 4.3% or so of the library. Unless noted, no stated cut-off is given here; in the data, active means inhibition above about 30%; inconclusive means no clear call, values can overlap the other calls; inactive means below that.

SMILES	PfHsp40 yeast	BoNT-A LC inh2	Anthrax LF prot	MazEF act	BoNT-F LC inh	Bead autofluor
CN(Cc1ccccc1)C(=O)c1ccc(NC(=O)Cc2ccc(NC(=O)C3CCCN(C(=O)CCc4ccccc4)C3)cc2)cc1 (stereo unspecified)	0	0	-1	-17	-1	3745
Cc1cccc(-n2c(C)cc(/C=N/NC(=O)c3ccc(CN4CCOCC4)cc3)c2C)c1	-1	-1	-3	3	-9	11405
Cn1c(-c2ccc3c(c2)OCO3)cnc1NCc1ccc(Cl)cc1	1	-2	-11	4	-4	21164*
Cc1cccc(C(=O)Nc2cccc(-c3cnc4ccccc4n3)c2)c1	1	0	-2	53*	-2	10686
COc1cc(NC(=S)N2CCCC(CO)C2)c(OC)cc1Cl (stereo unspecified)	-1	-1	-3	4	-6	2592
CC(C)CC(=O)N1CCN(Cc2ccc(C(F)(F)F)cc2)CC1	-1	-2	-11	-12	?	4104
O=C(COC(=O)/C=C/c1ccccc1)NNC(=O)c1ccccc1F	1	2	3	4	16	4886
COC(=O)c1ccccc1NC(=O)CN1CCC(NC(=O)c2ccccc2C)CC1	1	0	1	7	-4	16191*
Cc1ccc(C2CC(c3cccs3)n3nc(N)nc3N2)cc1 (stereo unspecified)	0	1	2	-1	-2	16364*
CCOC(=O)C1CCN(C(=O)c2ccc3c(c2)OCO3)CC1	0	2	-1	2	2	22950*
CCN1/C(=C/c2ccc3ccccc3[n+]2CC)C=Cc2ccccc21	166*	2	-2	9	-9	4755
CCOC(=O)/C(=N\Nc1cccc(C(F)(F)F)c1)N(CCOC)CCOC	-1	?	0	-7	-8	22213*
COc1ccccc1CNc1nc(Nc2cccc(-c3cnco3)c2)c2sccc2n1	nt	-1	-2	nt	-7	4181
O=C(NCC(c1ccco1)N1CCc2ccccc21)c1cccc([N+](=O)[O-])c1 (stereo unspecified)	0	0	-4	-2	-5	5859
CCCCNC(=O)N(O)C1N(/N=C/c2ccccc2OC)C(=S)SC1(C)C (stereo unspecified)	0	-1	-7	4	62*	3477
O=C(NS(=O)(=O)N1CCCC1)C1=C(N2CCCC2)COC1=O	0	0	-4	1	-2	3984
Cc1cc(C)n2nc(SCC(=O)N3CCCC3)nc2n1	1	0	6	0	0	3743
CCOc1ccc(Nc2nc(NCCN3CCOCC3)nc(OC)n2)cc1	-1	?	-3	7	0	22883*
O=C1NC(=S)S/C1=C/c1ccc(OC(=O)c2ccco2)cc1	0	-1	1	74*	-5	6065
CCC(C)Sc1ccc([C@H]2N[C@@](C)(C(=O)OC)[C@H]3C(=O)N(C)C(=O)[C@@H]23)cc1OC (stereo partly specified)	2	-1	-2	9	2	4292
COc1cccc(-n2nc(C#N)c(Cl)cc2=O)c1	52*	-1	-2	-1	0	?
Cc1ccccc1C(=O)NC1CCN(CC(=O)Nc2ccccc2Cl)CC1	12	4	1	4	9	3584
COc1ccc(-c2cc3nc(-c4ccccc4)cc(N4CCCC(O)C4)n3n2)cc1 (stereo unspecified)	66*	0	0	4	5	3096
CN(C)CCOCCSc1ccc(Cl)cc1	-1	-2	-7	-2	-5	23961*
CCCCCc1ccc(-c2ccc(/C=C/C(=O)O)cc2)nc1	0	2	5	-1	13	10186
SMILES	PfHsp40 yeast	BoNT-A LC inh2	Anthrax LF prot	MazEF act	BoNT-F LC inh	Bead autofluor
CCn1ncc(C2=NOC(C(=O)Nc3cnn(C45CC6CC(CC(C6)C4)C5)c3)C2)c1C (stereo unspecified)	-1	2	-1	-8	1	21886*
COc1ccccc1NC(=S)NCc1ccc2c(c1)cc(C)n2C	1	33*	-75	12	-120	2036
Cc1cc(C)cc(OCc2nnc(SCC(=O)c3ccccc3)o2)c1	0	?	-2	0	-2	19614*
Cc1ccc(S(=O)(=O)NCCNC(=O)N2CCOCC2)cc1	-1	-2	0	3	-1	21580*
COc1ccc(CC(=O)NC2CCN(CC(=O)Nc3ccc4c(c3)OCCO4)CC2)cc1OC	1	-1	-4	-1	-4	23401*
Cc1cc(C)n(-c2nc(NCCC(C)C)c3c4c(sc3n2)COC(C)(C)C4)n1	-1	13	-11	7	13	19196*
Cc1ccc(NC(=O)C(C)N2CCc3ccccc3C2)cc1 (stereo unspecified)	0	0	-15	-3	-3	4338
COc1ccc(-c2ccc(-c3nnc(-c4cc(OC)ccc4OC)o3)cc2)cc1	1	?	1	7	0	22687*
CCCN(Cc1cc2cc(C)ccc2[nH]c1=O)C(=O)c1cccc(OC)c1	0	1	-2	2	7	3593
CCOC(=O)c1c(CN2CCN(C)CC2)oc2ccc(OC)cc12	-2	2	0	2	2	16006
CCOC(=O)c1c(CN2CCCCC2C)oc2ccc(OC)cc12 (stereo unspecified)	1	-2	-1	-5	-3	22711*
COCCn1c(SCC(=O)Nc2nnc(C)s2)nnc1-c1cc2ccccc2cc1O	-1	0	-6	11	-5	5944
O=C(Cn1nnc(-c2ccc(S(=O)(=O)N3CCCC3)cc2)n1)NCC1CCCO1 (stereo unspecified)	0	-1	1	-4	-3	22963*
CCCOc1ccc(C(=O)NNC(=S)NC(=O)c2ccco2)cc1	108*	?	6	3	?	4104
O=C(O)c1ccc2[nH]c3c(c2c1)CSCC3	-1	4	1	-6	7	20934*
COc1ccc(Cl)cc1S(=O)(=O)N(C)CC(=O)NCc1ccccn1	1	-1	-11	3	-4	3898
Cc1ccc(NC(=S)NNC(=O)Cn2nc([N+](=O)[O-])cc2C)cc1	1	0	0	10	1	10232
C(=Cc1c[nH]c2ccccc12)c1nccc2ccccc12	4	2	-2	113*	-1	5277
Cc1cc(=O)oc2cc(OCC3CC(c4ccccc4)=NO3)ccc12 (stereo unspecified)	2	-1	-1	-13	-12	12279
CCOC(=O)c1cc2c(C)n(-c3ccc(N(C)C)cc3)c(C)c2cc(C(=O)OCC)c1=O	0	?	1	7	6	18745*
Nc1nc(SCC(=O)NCC2CCCO2)n[nH]1 (stereo unspecified)	-1	-2	-7	0	-37	3610

Screening results (PubChem BioAssay)
